# Measured values as given in the supplement of paper PMC8975748.
# Structures can show the parent of a compound that is named as a salt.
# Tested on: Saccharomyces cerevisiae BY4741 SeMeCo community
# Experiment: z-score of subpopulation abundance vs DMSO median, subpopulation auxotrophic for H; higher = larger share of this subpopulation than in DMSO controls
# Details: 10 µM; 24 h; SM minimal medium; subpopulation (auxotrophy): H
# Procedure: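 Fluorescent four-plasmid SeMeCo (self-establishing metabolically cooperating S. cerevisiae BY4741 community; plasmids pH-mRuby2, pL-mWasabi, pU-eCFP, pM-TagRFP657) was grown 24 h in minimal SM medium with each Selleck FDA-approved drug at 10 µM in 384-well plates. Cells were fixed and imaged by high-content confocal microscopy. For each auxotrophic subpopulation (and the prototroph), a z-score gives the deviation from the DMSO vehicle-control population median.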
row,Compound,z-score of subpopulation abundance
1,CCOC(=O)C1=C[C@@H](OC(CC)CC)[C@H](NC(C)=O)[C@@H](N)C1 [Oseltamivir Phosphate],0.58
2,COc1ccc2cc(C(=O)O)ccc2c1 [6-Methoxy-2-naphthoic acid],2.01
3,C[C@@H](c1ncncc1F)[C@](O)(Cn1cncn1)c1ccc(F)cc1F [Voriconazole],12.8
4,Fc1ccc([C@@H]2CCNC[C@H]2COc2ccc3c(c2)OCO3)cc1 [Paroxetine mesylate],-0.34
5,CCCCCCCCN=c1ccn(CCCCCCCCCCn2ccc(=NCCCCCCCC)cc2)cc1 [Octenidine Dihydrochloride],13.2
6,CCNC(=O)[C@@H]1CCCN1C(=O)[C@H](CCCNC(=N)N)NC(=O)[C@H](CC(C)C)NC(=O)[C@@H](CC(C)C)NC(=O)[C@H](Cc1ccc(O)cc1)NC(=O)[C@H](CO)NC(=O)[C@H](Cc1c[nH]c2ccccc12)NC(=O)[C@H](Cc1c[nH]cn1)NC(=O)[C@@H]1CCC(=O)N1 [Leuprolide Acetate],0.67
7,CC(=O)O[C@H]1C[C@@H]2CC[C@@H]3[C@H](CC[C@@]4(C)[C@H]3C[C@H]([N+]3(C)CCCCC3)[C@@H]4OC(C)=O)[C@@]2(C)C[C@@H]1N1CCCCC1 [Vecuronium Bromide],-0.09
8,O=C(Nc1cc(Cl)cc(Cl)c1O)c1c(O)c(Cl)cc(Cl)c1Cl [Oxyclozanide],-2.53
9,Cc1c(-c2ccc(O)cc2)n(Cc2ccc(OCCN3CCCCCC3)cc2)c2ccc(O)cc12 [Bazedoxifene Acetate],0.29
10,COc1cccc(-c2c(C)n(Cc3c(F)cccc3C(F)(F)F)c(=O)n(C[C@H](NCCCC(=O)O)c3ccccc3)c2=O)c1F [Elagolix Sodium],1.38
11,CO/N=C(\C(=O)N[C@@H]1C(=O)N2C(C(=O)O)=C(CSC(=O)c3ccco3)CS[C@H]12)c1csc(N)n1 [Ceftiofur HCl],-0.05
12,Cc1c(Nc2ncccc2C(=O)O)cccc1C(F)(F)F [Flunixin Meglumin],-0.33
13,COc1cc(Cc2cnc(N)nc2N)cc(OC)c1OC [Trimethoprim],-0.5
14,CC(C(=O)O)c1ccc2c(c1)CC(=O)c1ccccc1S2 (stereo not given) [Zaltoprofen],0.04
15,CN(C)CC(c1ccc(O)cc1)C1(O)CCCCC1 (stereo not given) [Desvenlafaxine],-0.84
16,COc1ccc(C2CNC(=O)C2)cc1OC1CCCC1 (stereo not given) [Rolipram],-0.68
17,Cc1cc(O)cc(C)c1Cl [Chloroxylenol],0.68
18,C[C@@H](O)[C@H]1C(=O)N2C(C(=O)O)=C(S[C@@H]3CN[C@H](C(=O)N(C)C)C3)[C@H](C)[C@H]12 [Meropenem],-0.03
19,O=c1n(CCCN2CCN(c3cccc(Cl)c3)CC2)nc2ccccn12 [Trazodone HCl],-0.86
20,NC12CC3CC(CC(C3)C1)C2 [Amantadine],0.12

row,Compound,z-score of subpopulation abundance
1,C[C@@H]1[C@H](O)[C@@H](C)/C=C/C=C/C=C/C=C/C=C/C=C/C=C/[C@H](O[C@@H]2O[C@H](C)[C@@H](O)[C@H](N)[C@@H]2O)C[C@@H]2O[C@](O)(C[C@@H](O)C[C@@H](O)[C@H](O)CC[C@@H](O)C[C@@H](O)CC(=O)O[C@H]1C)C[C@H](O)[C@H]2C(=O)O [Amphotericin B],-5.04
2,Cc1cc(C)nc(NS(=O)(=O)c2ccc(N)cc2)n1 [Sulfamethazine],0.21
3,CCN(CC)CCOC(=O)c1ccc(N)cc1Cl [Chloroprocaine HCl],-0.3
4,CCC[C@@H]1C[C@@H](C(=O)N[C@@H]([C@H]2O[C@H](SC)[C@H](O)[C@@H](O)[C@H]2O)[C@@H](C)O)N(C)C1 [Lincomycin HCl],-0.53
5,CC(C)COCC(CN(Cc1ccccc1)c1ccccc1)N1CCCC1 (stereo not given) [Bepridil hydrochloride],1.08
6,CCn1cc(C(=O)O)c(=O)c2cc(F)c(N3CCN(C)CC3)cc21 [Pefloxacin Mesylate Dihydrate],0.39
7,Cc1c(-c2ccc(O)cc2)n(Cc2ccc(OCCN3CCCCCC3)cc2)c2ccc(O)cc12 [Bazedoxifene HCl],1.47
8,NC(=O)N/N=C/c1ccc([N+](=O)[O-])o1 [Nitrofural],-0.29
9,Cc1ccc(Sc2ccccc2N2CCNCC2)c(C)c1 [Vortioxetine],-0.14
10,CC(C)n1c(/C=C/C(O)CC(O)CC(=O)O)c(-c2ccc(F)cc2)c2ccccc21 (stereo not given) [Fluvastatin Sodium],6.45
11,CO/N=C(\C(=O)N[C@@H]1C(=O)N2C(C(=O)OCOC(=O)C(C)(C)C)=C(/C=C\c3scnc3C)CS[C@H]12)c1csc(N)n1 [Cefditoren Pivoxil],0.56
12,CC[C@@H]1/C=C(\C)C[C@H](C)C[C@H](OC)[C@H]2O[C@@](O)(C(=O)C(=O)N3CCCC[C@H]3C(=O)O[C@H](/C(C)=C/[C@@H]3CC[C@@H](O)[C@H](OC)C3)[C@H](C)[C@@H](O)CC1=O)[C@H](C)C[C@@H]2OC [Ascomycin (FK520)],1.96
13,CCC(C)C1OC2(CCC1C)CC1CC(CC=C(C)C(OC3CC(OC)C(OC4CC(OC)C(O)C(C)O4)C(C)O3)C(C)C=CC=C3COC4C(O)C(C)=CC(C(=O)O1)C34O)O2 (stereo not given) [Ivermectin],1.41
14,NC(=O)Cc1cccc(C(=O)c2ccccc2)c1N [Nepafenac],-0.38
15,COc1cc(N)c(Cl)cc1C(=O)NC1CCN(CCCOc2ccc(F)cc2)CC1OC (stereo not given) [Cisapride hydrate],0.05
16,CC1(C)S[C@@H]2[C@H](NC(=O)[C@H](N)c3ccc(O)cc3)C(=O)N2[C@H]1C(=O)O [Amoxicillin],0.05
17,Oc1c(Br)cc(Br)c2cccnc12 [Broxyquinoline],11.6
18,CCN1CCCC1CNC(=O)c1cc(S(=O)(=O)CC)c(N)cc1OC (stereo not given) [Amisulpride],0.19
19,COc1cc2c(cc1OC)[C@@H]1Cc3ccc(OC)c(OC)c3CN1CC2 [Rotundine],0.05
20,Nc1ccc2cc3ccc(N)cc3nc2c1 [Proflavine],4.14
